Laboratory results as given in PubChem BioAssay (NCATS).
Values joined by “and” are separate entries in the source; they are usually repeats but may differ in a detail not shown here. Identical values can stand only once. Records with an inconclusive call do not appear. Active and inactive are the calls of the source. The call rests on the fitted dose curve.

Experiment: qHTS Assay for Lipid Storage Modulators (AID 1519); on activity change, negative = inhibition: on the % scale 0 is the no-effect control and ±100 the full control effect
Details: Drosophila S3 cells, BODIPY lipid droplet/cell ratio, laser cytometry, cells loaded with oleic acid
Excerpt: NIH Molecular Libraries Probe Production Centers Network [MLPCN]
NIH Chemical Genomics Center [NCGC]
Assay Submitter (PI): Beller, Mathias; Max-Planck-Institut fur Biophysikalische Chemie
NCGC Assay Overview: Storing lipids as a reservoir for energy or the anabolism of elementary metabolites is a common feature of probably all cells and is conserved from bacteria to humans. The universal cellular lipid storage organelle is the so-called lipid storage droplet (LD). Although ubiquitous, LDs share a simple structure composed of a hydrophobic core that harbors the storage lipids, which is shielded by a droplet-specific phospholipid monolayer to which proteins are attached. The current model of LD biogenesis involves an incorporation of the lipid core into the membrane leaflets of the endoplasmic reticulum (ER) followed by a subsequent budding-like maturation of a LD, which ultimately pinches off. Once released, LD volume can increase by localized lipogenesis or fusion of existing droplets. Storage lipids are re-mobilized enzymatically by lipase activity. Lipase regulation in the adipocyte is heavily studied and involves multiple components including catecholamine signaling, the LD-associated proteins Perilipin and comparative gene identification-58 (CGI-58) and at least two lipases named hormone sensitive lipase (HSL) and adipocyte triglyceride lipase (ATGL). LD regulation outside of the adipocyte is poorly understood and only few components are known. However, there is an urgent need to learn more about ectopic fat depots as mislocalized storage of lipids, for example in the liver or muscle, is an eminent health problem associated with insulin resistance or the metabolic syndrome. We developed a laser-scanning cytometer assay to enable 1,536-well screening and combined the results of the small molecules screen with an RNAi database based on lipid storage.
NCGC Assay Protocol Summary:
We dispensed 4 uL of cells at 1.25 x 10^6 cells/mL into LoBase Aurora COC 1,536-well plates (black walled, clear bottom) with a bottle-valve solenoid-based dispenser (Aurora) to obtain 5,000 cells/well. Triacsin C (Sigma-Aldrich T-4540), an inhibitor of long-chain fatty acyl CoA synthetase that blocks synthesis of triglycerides, was used as a positive control for lipid under-storage. A total of 23 nL of compound solution of different concentrations were transferred to the assay plates using a Kalypsys pin tool equipped with a 1,536-pin array containing 10-nL slotted pins (FP1S10, 0.457-mm diameter, 50.8 mm long; V&P Scientific). One microliter of oleic acid (400 uM) was added, and the plate was lidded with stainless steel rubber gasket lined lids containing pinholes. […] Fluorescence was detected by excitation of the fluorophores with a 488-nm laser on an Acumen Explorer (TTP Lab Tech). The total intensity in channel 1 (500-530 nm) reflected lipid droplet accumulation. […] The ratio of the total intensity in PMT channel 1 over total intensity of channel 3 was also calculated. Percent activity was computed relative to an internal control (100% inhibited lipid droplet deposition due to the presence of 20 uM Triacsin C), which was added to 32 wells/plate.

[1] = measured here: cell count channel max response
[2] = measured here: lipid channel max response

Row | Compound | activity change, negative = inhibition (at 25.7 µM (top of the series)) | activity change, negative = inhibition (at 57.5 µM (top of the series)) | max response [1] | max response [2]
1 | Cc1nccc2c1[nH]c1ccccc12 | 0.405% (inactive) | 2.54% (inactive) | 6.61% and 77.2% | 6.19% and 80.2%
2 | CN[C@@H](C)[C@H](O)c1ccccc1 |  | -15% (inactive) | -49.5% | -56.7%
3 | Oc1ccc2c3c1O[C@H]1c4[nH]c5c(c4C[C@@]4(O)[C@@H](C2)N(CC2CC2)CC[C@]314)C[C@@]1(O)[C@H]2Cc3ccc(O)c4c3[C@@]1(CCN2CC1CC1)[C@H]5O4 |  | -0.289% (inactive) | -23.9% | -23.6%
4 | O=C1CCCN1CC#CCN1CCCC1 |  | 5.07% (inactive) and 8.93% (inactive) and 0.711% (inactive) | 5.66% and 4.2% and 20.8% | 13% and 25.8% and 21.1%
5 | CS(=N)(=O)CC[C@H](N)C(=O)O (stereo not given in full) |  | -1.65% (inactive) | 43.8% | 40.4%
6 | Cc1cc(O)ccc1Cl |  | 8.09% (inactive) | -7.09% | 5.53%
7 | O=C(O)CCCOc1ccc(Cl)cc1Cl |  | 4.8% (inactive) | 15.4% | 22.4%
8 | C[C@]12N[C@H](Cc3ccccc31)c1ccccc12 |  | -1.18% (inactive) | 51.7% | 40.7%
9 | O=C(O)CC[N+](=O)[O-] |  | 1.53% (inactive) and -0.853% (inactive) | 11.6% and 14.1% | 18.9% and 15.4%
10 | O=C(Cc1ccc(Cl)c(Cl)c1)N1CCCCC1CN1CCCC1 (stereo not given) |  | 3.16% (inactive) | 16.5% | 19.9%
11 | NC(CCP(=O)(O)O)C(=O)O (stereo not given) |  | 2.25% (inactive) | 14.5% | 18.2%
12 | COc1ccc(C(c2ccc(OC)cc2)C(Cl)(Cl)Cl)cc1 |  | 6.03% (inactive) | 12.8% | 30.2%
13 | C[C@@H](N)Cc1cnc[nH]1 |  | 0.775% (inactive) | -2.18% | -3.82%
